Several values for one entry are separate records, joined by “and”; a condition that tells them apart may be missing. Identical values can stand only once. The panel holds about 83,000 compounds, 20% with a hit somewhere; the sample as a whole holds those more often.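 Testing used 96-well plates and a 48-hour single-concentration exposure. Example: -40 means 40% of the starting cells died.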 Activity calls are given as the source filed them. How the source made its calls: active means growth percent below 10; inactive means the rest.
Legend:
Assay in all cases: NCI-60 one-dose screen, 48 h (100 = growth as untreated, 0 = no growth, -100 = all killed)
Conditions in all cases: 10 µM unless noted
NCI-H23 lung = tested on: NCI-H23 lung
NCI-H226 lung = tested on: NCI-H226 lung
NCI-H322M lung = tested on: NCI-H322M lung
HOP-62 NSCLC = tested on: HOP-62 NSCLC
NCI-H460 lung = tested on: NCI-H460 lung
HOP-92 NSCLC = tested on: HOP-92 NSCLC
NCI-H522 lung = tested on: NCI-H522 lung
A549/ATCC NSCLC = tested on: A549/ATCC NSCLC
786-0 renal = tested on: 786-0 renal
COLO 205 colon = tested on: COLO 205 colon

Structure (SMILES) | growth (NCI-H23 lung) | growth (NCI-H226 lung) | growth (NCI-H322M lung) | growth (HOP-62 NSCLC) | growth (NCI-H460 lung) | growth (HOP-92 NSCLC) | growth (NCI-H522 lung) | growth (A549/ATCC NSCLC) | growth (786-0 renal) | growth (COLO 205 colon)
O=C1OCC2=C1C(c1cccc(C(F)(F)F)c1)c1cc3c(cc1N2CCO)CCC3 (stereo not given) | 25.7% (inactive) | 40.2% (inactive) | 45% (inactive) | 15.9% (inactive) | 3.4% (active) | 64.2% (inactive) | -18.4% (active) | 12.4% (inactive) | 17% (inactive) | -55.2% (active)
O=C(/C=C/c1ccccc1)c1cccs1 | 94.1% (inactive) and 105% (inactive) | 103% (inactive) | 106% (inactive) | 98.7% (inactive) and 114% (inactive) | 93.3% (inactive) and 109% (inactive) | 79.3% (inactive) | 73.6% (inactive) and 94.2% (inactive) | 93.9% (inactive) and 94.3% (inactive) | 89.5% (inactive) and 94.2% (inactive) | 112% (inactive) and 120% (inactive)
COC(=O)/C=C1/SC(N2N=C(c3cccs3)CC2c2ccc(F)cc2)=NC1=O (stereo not given) | 82.2% (inactive) | 84% (inactive) | 93% (inactive) | 85.2% (inactive) | 24.4% (inactive) | 77.1% (inactive) | 24.3% (inactive) | 90.7% (inactive) | 85.3% (inactive) | 21.8% (inactive)
Cc1ccc(Cc2cnc(NC(=O)c3cc(C)oc3C)s2)cc1 | 76.1% (inactive) | 90.4% (inactive) | 70.8% (inactive) | 86% (inactive) | 31.3% (inactive) | 79.1% (inactive) | 57.3% (inactive) | 55% (inactive) | 76.8% (inactive) | 115% (inactive)
C=C1C(=O)O[C@@H]2[C@H]3[C@H](COC(C)=O)[C@@H](OC(C)=O)C[C@H]3C(=C)[C@@H](O)C[C@@H]12 | 96.2% (inactive) | 98.8% (inactive) | 102% (inactive) | 91.7% (inactive) | 103% (inactive) | 99.8% (inactive) | 73% (inactive) | 90.6% (inactive) | 85.8% (inactive) | 100% (inactive)
CCCCCCCCCCCCCCCC[N+](C)(C)CCN(Cc1ccc(OC)cc1)c1ncccn1 | 41.5% (inactive) | 48.3% (inactive) and 60.2% (inactive) | -81.8% (active) and 74.2% (inactive) | -100% (active) and 65.2% (inactive) | -84.1% (active) and 67.4% (inactive) | -66.1% (active) and 15.6% (inactive) | -91.2% (active) and 23.4% (inactive) | -86.1% (active) and 54.4% (inactive) | -33.7% (active) and 61.9% (inactive) | -100% (active) and 33.1% (inactive)
CN1CCN(Cc2ccc(NC(=O)c3cccc(C#Cc4c(N)ncc5ccc(F)cc45)c3)cc2C(F)(F)F)CC1 | -78.2% (active) | 4.59% (active) | 3.59% (active) | -36.4% (active) | -92.3% (active) | -49.4% (active) | -61.1% (active) | -69.6% (active) | -83.2% (active) | -59.6% (active)
Cc1cnc(C(=O)NNc2nc3sc4c(c3c(=O)[nH]2)C(C)CCC4)cn1 (stereo not given) | 22.9% (inactive) | -8.7% (active) | 25.3% (inactive) | 8.82% (active) | 5.04% (active) | 43.6% (inactive) | 26.1% (inactive) | 12.3% (inactive) | 11.2% (inactive) | 11.2% (inactive)
COc1cc(/C=C2/C=C(c3ccc(C(C)(C)C)cc3)N(CCc3ccc(S(N)(=O)=O)cc3)C2=O)cc(OC)c1OC | 62.3% (inactive) | 62.7% (inactive) | 81.2% (inactive) | 77% (inactive) | 35.6% (inactive) | 23% (inactive) | 49.8% (inactive) | 38.2% (inactive) | 29.7% (inactive) | 34.3% (inactive)
COc1ccc(-c2cc(-c3cccnc3)nc3sc4c(Cl)nnnc4c23)cc1OC | 91.3% (inactive) | 84.4% (inactive) | 95.3% (inactive) | 98.4% (inactive) | 102% (inactive) | 106% (inactive) | 47.4% (inactive) | 93.6% (inactive) | 109% (inactive) | 42% (inactive)
CN1CCN(c2ccc(/C=C/C(=O)c3ccc(O)cc3)cc2)CC1 | 93.9% (inactive) | 97% (inactive) | 101% (inactive) | 97.7% (inactive) | 101% (inactive) | 74.8% (inactive) | 88% (inactive) | 97.7% (inactive) | 98.8% (inactive) | 113% (inactive)
COc1ccc2c(O)c(/C=C3\N=Nc4nc(C)ccc43)oc2c1CC1CCNCC1 | 67.2% (inactive) | 57.5% (inactive) | 80.8% (inactive) | 64.3% (inactive) | 79.3% (inactive) | 39.2% (inactive) | 43.4% (inactive) | 68.2% (inactive) | 54.1% (inactive) | 78.4% (inactive)
Cc1ccc2nc3ccccc3c(NCc3ccc(Cl)cc3)c2c1 | 46% (inactive) | 72.3% (inactive) | 55.9% (inactive) | 65.3% (inactive) | 29.5% (inactive) | -4.63% (active) | 54.2% (inactive) | 40.8% (inactive) | 34.7% (inactive) | -53.3% (active)
COc1ccc(Oc2nc(Nc3ccc(N4CCOCC4)cc3)ncc2NC(=O)c2cccc(C(F)(F)F)c2)cc1 | 87.3% (inactive) | 81.2% (inactive) | 83.6% (inactive) | 94.4% (inactive) | 70.2% (inactive) | 76.7% (inactive) | 0.64% (active) | 66% (inactive) | 87.8% (inactive) | 84.8% (inactive)
CCOC(=O)c1c(-c2ccc(C)cc2)c(C#N)c(=O)n(-c2cccc(C(F)(F)F)c2)c1N | 98.6% (inactive) | 100% (inactive) | 103% (inactive) | 99.8% (inactive) | 104% (inactive) | 90.9% (inactive) | 94.6% (inactive) | 101% (inactive) | 102% (inactive) | 106% (inactive)
CN1CCN(Cc2ccc(NC(=O)c3nc4ccc5[nH]ncc5c4c4c3CCCC4)cc2C(F)(F)F)CC1 | -21.9% (active) | 73.4% (inactive) | 19% (inactive) | -75.9% (active) | -58.6% (active) | -79.9% (active) | -70.7% (active) | -83.1% (active) | -85.4% (active) | -86.8% (active)
CCOc1ccc(C(=O)Cc2ccccc2)cc1 | 115% (inactive) and 105% (inactive) | 99.1% (inactive) | 114% (inactive) | 97.3% (inactive) and 121% (inactive) | 110% (inactive) and 112% (inactive) | 108% (inactive) and 102% (inactive) | 93.8% (inactive) and 102% (inactive) | 98.9% (inactive) and 99.4% (inactive) | 93.2% (inactive) and 103% (inactive) | 120% (inactive) and 125% (inactive)
COc1cc(NS(=O)(=O)C(C)C)cc(-c2cc(-c3ccc(N4CCNCC4)cc3)cnc2N)c1 | 84.1% (inactive) | 61.1% (inactive) | 91% (inactive) | 103% (inactive) | 97.1% (inactive) | 61.8% (inactive) | 52.8% (inactive) | 76.9% (inactive) | 45.1% (inactive) | 84.4% (inactive)
O=C(/C=C/C12c3ccccc3C(c3ccccc31)C1C(=O)NC(=O)C12)c1ccncc1 (stereo not given) | 23.2% (inactive) | 78.9% (inactive) | 35.6% (inactive) | 4.78% (active) | 24.9% (inactive) | 23.6% (inactive) | 28.5% (inactive) | 86.1% (inactive) | 20.6% (inactive) | 78.2% (inactive)
C=C(c1ccc(C(=O)O)cc1)c1cc2c(cc1C)C(C)(C)CCC2(C)C | 81.7% (inactive) and 81.9% (inactive) | 76% (inactive) and 86.3% (inactive) | 72% (inactive) | 79.7% (inactive) and 67.3% (inactive) | 83.4% (inactive) and 79% (inactive) | 68.4% (inactive) | 52.4% (inactive) and 61.4% (inactive) | 52.1% (inactive) and 31.2% (inactive) | 79.1% (inactive) and 80.1% (inactive) | 135% (inactive) and 118% (inactive)
COc1cc(/C=C/C(=O)c2ccc(NC(=O)CSc3nnc(-c4cc(-c5ccccc5)nc5ccccc45)n3-c3ccccc3)cc2)cc(OC)c1OC | 86.8% (inactive) | 85.4% (inactive) | 91.7% (inactive) | 93.7% (inactive) | 90.4% (inactive) | 88.6% (inactive) | 70.7% (inactive) | 85.8% (inactive) | 94.7% (inactive) | 86.4% (inactive)

Source: PubChem BioAssay (NCI)
